Laboratory results from the supplement of paper PMC10338343.
± gives the standard deviation.

The sequences below were run on MILI (PIWIL2) piRISC loaded with L1MC piRNA (26 nt) (assay: pre-steady-state target cleavage rate (min^-1); guide: L1MC piRNA 5'p-UAACUAAAUACUAUGCAAGCUGUAGG; MIWI and MILI are mouse PIWI proteins and EfPiwi is from a freshwater sponge; tags in brackets are library labels; higher = faster piRNA-guided slicing of the target). Conditions: auxiliary factor: 500 nM mouse GTSF1.
Summary of the method: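 Using HEPES–potassium acetate buffer at 33 °C, 1 nM active affinity-purified piRISC with a single synthetic guide was mixed with 0.1 nM transcribed, DNA-blocked target RNA library for 0–8 or 0–960 min, with or without 500 nM GTSF1 partner protein. Uncleaved targets were sequenced and normalised to depth and to weakly complementary targets, and three trials were pooled with k3 capped at 0.0001 min^-1. A burst-and-steady-state fit gave the pre-steady-state cleavage rate.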

Sequence	pre-steady-state target cleavage rate
UCCUGGAACAGCUUGCAAAGAAUUUAGUUA	0.102 ± 0.037
UCCUCCUACAGCUUGCAUAGUAUAAUGAAA	0.0878 ± 0.019
UCCUGGAUGUCGUUGCUUAGUAUUUAGAUA	0.0162 ± 0.0057
UCCUGCUACAGCUUGCAUAGUAUUAUCAAA	0.0862 ± 0.026
UCCUGGAUGUCGAUGCAUAGUAUAAUGUUA	0.031 ± 0.012
UCCUGCUACACGAUGCAUAGUAUUUACAAA	0.0504 ± 0.02
UCCUGGAUGUCGAUGCAUAAUAUUUAGUUA	0.0556 ± 0.013
UCCUGGAUGUCGAUGCUUAGUAUAUAGUUA	0.0304 ± 0.0073
UCCUGGAACAGCUUGCAUACUAUUUAGAAA	0.0271 ± 0.011
UCCUCCUAGUCCUUGCAUAGUAUUUUCAAA	0.0344 ± 0.013
UCCUGGAUGAGCUUGCAUAGUAUAUAGUAA	0.163 ± 0.039
UCCUGGAUGAGCUUGCAUAGUAAAUAGUAA	0.0816 ± 0.026
UCCUGGAUGUGCAUGCAUAGAAUUUAGUUA	0.00714 ± 0.0044
UCCUGCUACAGCUUGCAUACUAUUUUCAAA	0.0295 ± 0.01
UCCUGGAUGUGCUUGGAUACUAUUUAGUUA	0.0156 ± 0.0061
UCCUGGAUGUCGAUGCAUAGAAUUUAGUUA	0.0057 ± 0.0026
UCCUGGAUGUGCUUGCAUAGUAUAAUGUUA	0.081 ± 0.022

Sequence	pre-steady-state target cleavage rate
UCCUGGAUGUCGAACGUUAGUAUUUAGUA	< 0.0001
UCCUGGAUGUCGAAGCAUAGUAUUCAGUUA	0.00908 ± 0.0042
UCCUGGAUGUCGAUGCAUAGCAUUUAGUUA	0.0232 ± 0.0085
UCCUGGAUGUCGUUGACAUAGUAUUUAGUUA	0.0142 ± 0.0054
UCCUGGUACAGCUUGGAUAGUAUUUAGAUA	0.118 ± 0.038
UCCUCCUACUCGUUGCAUAGUAUUUUCAAA	0.0494 ± 0.013
UCCUGGAUCAGCUUGCAUAGAAUUAAGUUA	0.0383 ± 0.011
UCCUGGAUGUCCUUGCAUAGUAUUAAGUAA	0.0433 ± 0.013
UCCUGGAUGUCCUUGCAUUGAAUUUAGUUA	0.00493 ± 0.0046
UCCUGGAUGUCCAACCAUAGUAUUUAGUUA	0.00412 ± 0.004
UCCUGGAUGAGCUUGCAUAGUUAAUAGUUA	0.00524 ± 0.004
UCCUGGAACACGUUGCAUAGUAUUUUCAAA	0.0973 ± 0.026
UCCUGGAUGUGCUUGCAUUGUAUUUACUUA	0.0239 ± 0.0082
UCCUGGAUGUCCUUGCAAACUAUUUAGUUA	0.00732 ± 0.0037
UCCUGGAACAGCUUGCAUAGAAUUUAGAAA	0.0206 ± 0.0083
UCCUGGUACAGCUUGCAUAGUAAAUAGUAA	0.151 ± 0.045
UCCUGCUACAGCUUGCAUAGAUUUUAGUAA	0.0161 ± 0.0046
